From PubChem BioAssay (Tox21)
A number with no mark means an inactive call. Results filed as inconclusive are left out. A call without a number means that no potency is given here. The source made the active and inactive calls. Unless noted, calls come from the whole dose curve.

Assays:
[1] = Nuclear factor erythroid 2-related factor 2/antioxidant responsive element (Nrf2/ARE) small molecule agonists: qHTS cell viability counter screen in human keratinocytes (AID 1919968; active = well fitted curve in the direction sought with a large enough effect in the repeat runs; an effect the other way counts as inactive or inconclusive; note: nearly all actives have a fitted effect of over 55% in size; note: potency is the fitted concentration of half-maximal effect)
In short: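 Stably transfected HaCaT (KeratinoSens), 1,500/well. Test agents in DMSO were applied for 23 h, 37 C/5% CO2. CellTiter-Fluor was incubated 1 h before the fluorescence read.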

[2] = Nuclear factor erythroid 2-related factor 2/antioxidant responsive element (Nrf2/ARE) small molecule agonists: luciferase reporter gene qHTS assay in human keratinocytes (AID 1919969); note: nearly all actives have a fitted effect of over 35% in size
[3] = target: Gonadotropin-releasing hormone receptor (Homo sapiens) (UniProt P30968); assay: Human gonadotropin-releasing hormone receptor (GnRHR) small molecule agonists, calcium flux assay in GnRHR-HEK293 cells (AID 1920063); note: nearly all actives have a fitted effect of over 35% in size
In short: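 Stable human GnRHR HEK293 line. 18 h plating, then calcium dye for 1 h at 37 C. Agonist-mode compound addition from DMSO stocks; fluorescence monitored 3 min.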

[4] = target: KiSS-1 receptor (Homo sapiens) (UniProt Q969F8); assay: Human kisspeptin (KISS1R) small molecule agonists, calcium flux assay in KISS1R-HEK293 cells (AID 1920064; active = well fitted curve in the direction sought with a large enough effect in the repeat runs; an effect the other way counts as inactive or inconclusive)
In short: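 After overnight (18 h) culture at 37 C/5% CO2, human KISS1R-HEK293 cells received calcium dye for 1 h, then test compound; emission at 540 nm (excitation 480 nm) was tracked for 3 min.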

[5] = G protein-coupled receptor (GPCR) small molecule agonists, calcium flux assay: HEK293 wild type cell line counter screen (AID 1920065)
In short: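 Following 18 h incubation at 37 C/5% CO2, plates got calcium dye for 1 h; compounds, ATP or DMSO were then pinned in and fluorescence followed kinetically (480/540 nm).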

[6] = p53 small molecule agonists, cell-based qHTS assay with human liver microsomes (AID 1963577);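 note: p53 response element beta-lactamase reporter cells with liver microsomes plus NADPH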
In short: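 HLM-supplemented p53RE-bla reporter assay: 16 h compound exposure at 37 C, microsomes and NADPH each 0.5 mg/mL final, read by fluorescence intensity.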

[7] = p53 small molecule agonists, cell-based qHTS assay with rat liver microsomes (AID 1963578)
In short: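 Quantitative HTS of the Tox21 10K library: p53RE-bla cells, rat liver microsomes plus NADPH at 0.5 mg/mL final each, 16 h at 37 C, beta-lactamase fluorescence detection.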

[8] = p53 small molecule agonists, cell-based qHTS assay with human liver microsomes: qHTS cell viability counter screen (AID 1963579); note: nearly all actives have a fitted effect of over 45% in size
In short: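 Viability of p53RE-bla cells is measured as CellTiter-Glo luminescence following a 16 h, 37 C incubation with compound, liver microsomes from human donors and NADPH.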

[9] = p53 small molecule agonists, cell-based qHTS assay with rat liver microsomes: qHTS cell viability counter screen (AID 1963580); note: nearly all actives have a fitted effect of over 45% in size
In short: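 Luminescent ATP readout (CellTiter-Glo, 30 min at room temperature) reports viability of p53RE-bla HCT-116 cells after 16 h at 37 C with test compounds under metabolic activation by rat liver microsomes and NADPH at 0.5 mg/mL final each.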

[10] = p53 small molecule agonists, cell-based qHTS assay (AID 1963582; active = well fitted activation curve with a large enough effect in the signal ratio in the repeat runs, not every such curve was filed as active; the % refers to the signal ratio)
In short: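 Measured: fluorescence from cleaved LiveBLAzer substrate. System: p53RE-bla cells, 16 h compound treatment at 37 C, 2 h substrate step at room temperature.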

[11] = target: 5-hydroxytryptamine receptor 2A (Homo sapiens) (UniProt P28223); assay: 5-hydroxytryptamine receptor 2A (HTR2A) small molecule antagonists, cell-based qHTS assay (AID 1963586); note: nearly all actives have a fitted effect of over 45% in size
In short: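 CHO cells stably expressing human HTR2A were plated for 18 h at 37 C, then loaded with calcium dye for 1 h. Compounds were preincubated 5 min at room temperature before DOI (4 nM solution) was added. Kinetic fluorescence was read for 3 min.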

[12] = target: 5-hydroxytryptamine receptor 2A (Homo sapiens) (UniProt P28223); assay: 5-hydroxytryptamine receptor 2A (HTR2A) small molecule agonists, cell-based qHTS assay (AID 1963587); note: nearly all actives have a fitted effect of over 30% in size; note: potency is the fitted concentration of half-maximal effect
In short: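 HTR2A-CHO cells, plated 18 h at 37 C/5% CO2, dye-loaded 1 h at 37 C; compounds in DMSO added by pin tool (agonist mode). Intracellular calcium flux read as kinetic fluorescence on FDSS over 2 min at 1 s intervals.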

[13] = target: Muscarinic acetylcholine receptor M1 (Homo sapiens) (UniProt P11229); assay: Cholinergic receptor muscarinic 1 (CHRM1) small molecule agonists, cell-based qHTS assay (AID 1963589); note: nearly all actives have a fitted effect of over 35% in size
In short: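 Kinetic fluorescence (1 s intervals) of calcium-sensitive dye in human M1 CHO cells after compound addition; cells pre-incubated 18 h at 37 C/5% CO2 and dye-loaded 1 h.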

[14] = cAMP Responsive Elements (CRE) small molecule agonists, cell-based qHTS assay (AID 1963590)
In short: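 Test agents in DMSO were incubated 3 h at 37 C/5% CO2 with CRE-bla HEK 293T cells seeded 18 h earlier; LiveBLAzer B/G FRET substrate was added and read after 2 h at room temperature.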

[15] = cAMP Responsive Elements (CRE) small molecule antagonists, cell-based qHTS assay (AID 1963591; active = well fitted inhibition curve with a large enough effect in the signal ratio in the repeat runs, not every such curve was filed as active; the % refers to the signal ratio)
In short: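 Reporter line CRE-bla HEK 293T in dialyzed-FBS DMEM; cells preincubated 18 h, treated 3 h with compound plus NKH477 (0.25 uM final); LiveBLAzer FRET, 2 h RT.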

[16] = target: Beta-2 adrenergic receptor (Homo sapiens) (UniProt P07550); assay: Adrenergic beta2 receptor (ADRB2) small molecule antagonists, cell-based qHTS assay (AID 1963592); note: nearly all actives have a fitted effect of over 50% in size; note: potency is the fitted concentration of half-maximal effect
In short: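 Assay format: CHO-ADRB2 cells, 18-20hr seeding at 37C/5% CO2, then compound plus 1nM isoproterenol agonist mix for 0.5hr RT. Homogeneous time-resolved fluorescence cAMP detection after 1hr, expressed as 665/615 nm ratio.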

[17] = target: D(2) dopamine receptor (Homo sapiens) (UniProt P14416); assay: Dopamine D2 receptor (DRD2) small molecule agonists, cell-based qHTS assay (AID 1963594); note: nearly all actives have a fitted effect of over 35% in size
In short: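 HEK293 cells stably expressing DRD2 were cultured 24 h at 37 C, then given Ro20-1724 (0.1 mM final) and compounds for 10 min at room temperature. NKH477 (200nM) was then added for 30 min. cAMP was read by HTRF.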

[18] = target: D(2) dopamine receptor (Homo sapiens) (UniProt P14416); assay: Dopamine D2 receptor (DRD2) small molecule antagonists, cell-based qHTS assay (AID 1963595; active = well fitted inhibition curve with a large enough effect in the signal ratio in the repeat runs, with a control signal flat; the % refers to the signal ratio)
In short: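 DRD2-HEK293; 0.1 mM Ro20-1724; cpd 10 min RT; NKH477 200 nM + quinpirole 12 nM, 30 min RT; HTRF cAMP (cAMP-d2/anti-cAMP cryptate), 665/620 nm ratio after 1 h.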

[19] = target: Muscarinic acetylcholine receptor M1 (Homo sapiens) (UniProt P11229); assay: Cholinergic receptor muscarinic 1 (CHRM1) small molecule antagonists, cell-based qHTS assay (AID 1963588); note: nearly all actives have a fitted effect of over 40% in size; note: potency is the fitted concentration of half-maximal effect
In short: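 Compounds were tested at 15 concentrations in three independent runs. Dye-loaded CHRM1-CHO cells were exposed 5 min at room temperature before stimulation by acetylcholine added at 50nM. Intracellular calcium was read kinetically on FDSS for 3 min.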

[20] = target: Beta-2 adrenergic receptor (Homo sapiens) (UniProt P07550); assay: Adrenergic beta2 receptor (ADRB2) small molecule agonists, cell-based qHTS assay (AID 1963593);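 note: CHO cells stably overexpressing human ADRB2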
In short: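 CHO cells stably over-expressing ADRB2 were plated overnight at 37C, then dosed with compounds plus a stimulation mix containing 100uM IBMX and 25uM Ro-20-1724 for 0.5hr at room temperature. cAMP was measured by HTRF competition, 1hr.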

Muscarinic acetylcholine receptor M1 (Homo sapiens), sequence (P11229 whole entry, looked up): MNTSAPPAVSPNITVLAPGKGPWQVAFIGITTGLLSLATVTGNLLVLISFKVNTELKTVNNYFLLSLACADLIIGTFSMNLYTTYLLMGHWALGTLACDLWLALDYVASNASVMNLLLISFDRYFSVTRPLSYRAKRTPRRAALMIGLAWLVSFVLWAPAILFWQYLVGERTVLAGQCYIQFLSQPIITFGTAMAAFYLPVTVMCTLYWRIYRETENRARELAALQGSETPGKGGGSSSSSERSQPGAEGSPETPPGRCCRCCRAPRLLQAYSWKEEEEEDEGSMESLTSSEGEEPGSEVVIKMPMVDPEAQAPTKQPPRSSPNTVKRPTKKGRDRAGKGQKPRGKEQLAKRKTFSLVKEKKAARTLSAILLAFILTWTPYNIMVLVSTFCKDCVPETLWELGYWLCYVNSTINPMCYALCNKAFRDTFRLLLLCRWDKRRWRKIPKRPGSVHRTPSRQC
5-hydroxytryptamine receptor 2A (Homo sapiens), sequence (P28223 whole entry, looked up): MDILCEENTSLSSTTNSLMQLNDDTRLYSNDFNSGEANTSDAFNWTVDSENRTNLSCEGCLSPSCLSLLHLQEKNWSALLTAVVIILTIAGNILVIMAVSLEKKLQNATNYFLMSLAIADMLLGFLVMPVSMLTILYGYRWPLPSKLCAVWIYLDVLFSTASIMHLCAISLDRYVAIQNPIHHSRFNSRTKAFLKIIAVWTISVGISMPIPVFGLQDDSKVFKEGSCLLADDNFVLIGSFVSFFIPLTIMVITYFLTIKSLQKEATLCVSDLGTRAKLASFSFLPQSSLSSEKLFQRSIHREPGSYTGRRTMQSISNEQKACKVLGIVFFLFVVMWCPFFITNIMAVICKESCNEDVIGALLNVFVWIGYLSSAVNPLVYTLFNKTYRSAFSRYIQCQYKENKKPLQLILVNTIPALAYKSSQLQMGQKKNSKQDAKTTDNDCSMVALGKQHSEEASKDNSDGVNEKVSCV
KiSS-1 receptor (Homo sapiens), sequence (Q969F8 whole entry, looked up): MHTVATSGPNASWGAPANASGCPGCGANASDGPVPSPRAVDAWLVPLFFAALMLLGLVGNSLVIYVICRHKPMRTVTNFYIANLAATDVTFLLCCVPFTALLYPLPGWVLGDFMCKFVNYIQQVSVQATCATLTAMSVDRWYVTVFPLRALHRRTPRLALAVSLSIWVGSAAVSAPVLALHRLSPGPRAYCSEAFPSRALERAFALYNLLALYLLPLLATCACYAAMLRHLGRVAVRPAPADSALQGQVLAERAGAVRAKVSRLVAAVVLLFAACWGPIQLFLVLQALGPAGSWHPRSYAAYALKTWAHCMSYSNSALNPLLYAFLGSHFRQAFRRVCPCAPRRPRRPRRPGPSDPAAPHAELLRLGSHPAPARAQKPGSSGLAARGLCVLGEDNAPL
Beta-2 adrenergic receptor (Homo sapiens), sequence (P07550 whole entry, looked up): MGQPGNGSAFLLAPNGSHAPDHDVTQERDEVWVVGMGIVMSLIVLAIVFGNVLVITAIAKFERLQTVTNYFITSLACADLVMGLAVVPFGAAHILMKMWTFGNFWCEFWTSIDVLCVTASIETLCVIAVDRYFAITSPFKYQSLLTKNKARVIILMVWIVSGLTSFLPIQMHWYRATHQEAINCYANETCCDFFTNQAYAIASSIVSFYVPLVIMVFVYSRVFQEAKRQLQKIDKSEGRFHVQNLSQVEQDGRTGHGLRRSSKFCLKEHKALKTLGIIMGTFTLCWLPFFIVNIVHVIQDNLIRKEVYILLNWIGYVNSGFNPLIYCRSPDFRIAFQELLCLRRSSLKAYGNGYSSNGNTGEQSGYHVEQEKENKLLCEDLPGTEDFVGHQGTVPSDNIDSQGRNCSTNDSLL
D(2) dopamine receptor (Homo sapiens), sequence (P14416 whole entry, looked up): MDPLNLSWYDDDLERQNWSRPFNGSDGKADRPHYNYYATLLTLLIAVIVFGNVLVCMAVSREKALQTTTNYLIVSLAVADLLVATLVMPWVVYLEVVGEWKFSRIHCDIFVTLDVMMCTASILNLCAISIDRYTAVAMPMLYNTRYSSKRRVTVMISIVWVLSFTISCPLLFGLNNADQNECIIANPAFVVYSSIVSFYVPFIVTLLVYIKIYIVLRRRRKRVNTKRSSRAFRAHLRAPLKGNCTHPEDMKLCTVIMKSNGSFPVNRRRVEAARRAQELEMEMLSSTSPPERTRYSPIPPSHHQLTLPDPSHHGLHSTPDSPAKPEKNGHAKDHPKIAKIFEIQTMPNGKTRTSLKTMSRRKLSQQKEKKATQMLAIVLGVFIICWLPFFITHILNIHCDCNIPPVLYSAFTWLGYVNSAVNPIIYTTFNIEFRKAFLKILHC
Gonadotropin-releasing hormone receptor (Homo sapiens), sequence (P30968 whole entry, looked up): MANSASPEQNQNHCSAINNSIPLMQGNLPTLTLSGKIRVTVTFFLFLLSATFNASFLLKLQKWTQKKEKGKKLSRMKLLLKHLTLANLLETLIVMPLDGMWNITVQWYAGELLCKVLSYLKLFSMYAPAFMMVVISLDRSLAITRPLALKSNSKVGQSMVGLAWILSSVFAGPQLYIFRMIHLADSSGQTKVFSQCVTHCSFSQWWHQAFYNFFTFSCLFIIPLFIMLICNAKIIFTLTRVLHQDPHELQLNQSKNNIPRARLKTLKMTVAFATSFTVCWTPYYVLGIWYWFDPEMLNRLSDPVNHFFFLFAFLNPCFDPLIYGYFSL

SMILES	Potency [1]	Potency [2]	Potency [3]	outcome [4]	outcome [5]	Potency [6]	Potency [7]	Potency [8]	Potency [9]	Potency [10]	Potency [11]	Potency [12]	Potency [13]	Potency [14]	Potency [15]	Potency [16]	Potency [17]	Potency [18]	Potency [19]	Potency [20]
CC(C)(O)CCC(C)(C)O	inactive	inactive	inactive	inactive	inactive	inactive	inactive	inactive	inactive	inactive	inactive	inactive	inactive	inactive	inactive	inactive	inactive	inactive	–	–
Nc1ncnc2c1ncn2[C@H]1CC[C@@H](CO)O1	inactive	inactive	inactive	inactive	inactive	inactive	inactive	inactive	inactive	inactive	inactive	inactive	inactive	inactive	–	inactive	–	inactive	–	–
OCC(CO)n1cnc(-c2ccc(F)cc2)c1-c1ccnc(Oc2ccccc2)n1	inactive	inactive	inactive	inactive	inactive	inactive	inactive	inactive	inactive	inactive	inactive	inactive	inactive	–	–	inactive	inactive	inactive	inactive	inactive
Cc1cnc(NS(=O)(=O)c2ccc(N)cc2)nc1	inactive	inactive	inactive	inactive	inactive	inactive	inactive	inactive	inactive	inactive	inactive	inactive	–	–	inactive	–	–	inactive	inactive	–
CCCCCCCCCCCCCCCC[N+](C)(C)CCN(Cc1ccc(OC)cc1)c1ncccn1	26.6 µM (active)	inactive	inactive	inactive	inactive	inactive	inactive	inactive	inactive	inactive	–	inactive	inactive	–	–	inactive	inactive	–	inactive	–
CC(=O)OC(C)=O	inactive	inactive	inactive	inactive	inactive	inactive	inactive	inactive	inactive	inactive	–	inactive	inactive	–	–	inactive	inactive	inactive	–	–
CC(C)C(=O)OC/C=C/c1ccccc1	inactive	inactive	inactive	inactive	inactive	inactive	inactive	inactive	inactive	inactive	inactive	inactive	–	inactive	inactive	inactive	–	inactive	inactive	–
CCN(CCCCOC(=O)c1ccc(OC)c(OC)c1)C(C)Cc1ccc(OC)cc1 (stereo not given)	inactive	inactive	inactive	inactive	inactive	inactive	inactive	inactive	inactive	inactive	–	12 µM (active)	–	inactive	–	13.3 µM (active)	inactive	inactive	0.163 µM (active)	–
